Screens deposited in PubChem BioAssay by National Center for Advancing Translational Sciences (NCATS).
KB-3-1 cytotox = kills parental KB-3-1 adenocarcinoma cells. KB-3-1 viability, CellTiter-Glo ATP luminescence, 72 h. Potency, µM (doses to about 46.1 µM), hits mostly cytotoxic. 1.4% of 400,000 active. AID 1347075; also: nearly all actives have a fitted effect of over 60% in size
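Screening of KB-3-1 cells (DMEM, 10% FBS, phenol-red free) ran from lowest to highest compound concentration; after 72 h at 37 °C viability was read luminescently and curves fitted.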
SW480 rerep = DNA re-replication induction in SW480 cells; SW480 DNA re-replication, Hoechst DNA content imaging, 48 h; 1.8% of 340,000 active; Potency, µM (top dose mostly 46.1 µM), actives largely listed as activators; also: nearly all actives have a fitted effect of over 55% in size
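Per well, 250 cells were exposed to pinned compound for 48 hr. Nuclear DNA was visualised with Hoechst (40 min, 37 C) and total object intensity recorded by fluorescence scanning.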
HT1080-NT tox = kills 2HG-producing HT-1080-NT fibrosarcoma cells | HT-1080-NT fibrosarcoma viability, CellTiter-Glo ATP luminescence, 48 h | Potency, µM (titrated, usually from 46.1 µM), actives largely listed as cytotoxic | 1.6% of 360,000 active | AID 686970;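 also: NT is the 2HG producing partner of a matched IDH1 knockdown line; nearly all actives have a fitted effect of over 55% in size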
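Compounds were tested in concentration-response format on HT-1080-NT cells for 48 hours at 37 degrees C. Cell viability came from CellTiter-Glo luminescence; curves were classified by r2, response magnitude and activity.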
HT1080 IDH1KD tx = kills HT-1080 cells with IDH1 knockdown. HT-1080 IDH1 knockdown viability, ATP luminescence, 48 h. Potency, µM (doses to about 46.1 µM), most hits filed as cytotoxic. 2% of 360,000 active. AID 686971
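Cytotoxicity counter-line: IDH1KD HT-1080, 48 h, CellTiter-Glo. Curves classed by r2, magnitude and activity.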
KB-V1 MDR tox = kills drug-selected multidrug resistant KB-V1 cells; 3.4% of 400,000 active; AID 1347076; KB-V1 MDR cells viability, CellTiter-Glo, 72 h; Potency, µM (doses to about 46.1 µM), actives largely listed as cytotoxic; also: nearly all actives have a fitted effect of over 60% in size
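Cytotoxicity toward P-gp-expressing KB-V1 cells was determined as loss of CellTiter-Glo luminescence after 72 h at 37 degrees C. Compounds were tested in quantitative HTS format across a concentration range, with curves fitted to normalized data.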
MCF10A rerep = inducers of DNA re-replication in MCF 10A breast cells. MCF 10A DNA re-replication, Hoechst nuclear intensity, 48 h. Potency, µM (top dose mostly 46.1 µM), hits mostly activators. 2.9% of 350,000 active; also: nearly all actives have a fitted effect of over 50% in size
Hits are given with their value; . = inactive; ? = inconclusive; / = no result shown; [ ] = dose if it differs, or a comment. A selection: hits, their analogues and other compounds. The true share with any hit is near 7.9%. Calls follow the shape of the dose curve; as a rule, active = well fitted curve in the direction sought with a large enough effect; inconclusive = small, poorly fitted or top-dose-only effect, or another doubt; inactive = no such curve, though single readings can be large; an effect the other way counts as inactive or inconclusive.

SMILES	KB-3-1 cytotox	SW480 rerep	HT1080-NT tox	HT1080 IDH1KD tx	KB-V1 MDR tox	MCF10A rerep
Cc1ccc(COc2cccc3c2CCN(Cc2ccc(F)cc2)C3=O)cc1	?	.	.	.	5.8µM	.
O=[N+]([O-])c1ccccc1N/N=C\c1ccccc1F	.	21µM	.	.	.	.
COc1cc(CN2c3ccccc3C(=O)CS2(=O)=O)cc(OC)c1	.	.	.	.	.	.
CCN(CC)Cc1csc(C(N)=O)c1	.	.	.	.	.	.
Cc1ccc(OCC(O)Cn2c(=N)n(CCN3CCOCC3)c3ccccc32)cc1 (stereo not given)	.	.	.	.	.	.
CS(=O)(=O)N(CC(=O)N1CCCC1)c1ccc(OCc2ccccc2)cc1	?	.	.	.	14.6µM	.
COCCN(C(=O)CCC(=O)Nc1cc(C)on1)C(C(=O)NC(C)(C)C)c1ccc(OC)cc1 (stereo not given)	.	.	.	.	.	.
COCCn1c(=N)c(C(=O)NCCc2ccc(OC)cc2)cc2c(=O)n3cccc(C)c3nc21	.	?	.	.	.	?
Cc1cc(-n2c(SCC(=O)NCc3cccs3)nc3n[nH]c(C)c3c2=N)ccc1Cl	.	.	?	?	.	?
Nc1c(C(=O)NC23CC4CC(CC(C4)C2)C3)sc2nc3c(c(C(F)(F)F)c12)CCC3	.	?	.	.	?	1.64µM
COc1ccc(C(C(=O)NC2CCCCC2)N(Cc2ccco2)C(=O)c2snc(C(N)=O)c2N)cc1 (stereo not given)	?	.	.	.	16.4µM	?
CC(=O)Oc1ccc(C2=Cc3ccc(OC(C)=O)cc3OC2C)cc1 (stereo not given)	?	?	?	16µM	?	4.1µM
COc1cc(OC)c(N(C)S(=O)(=O)c2cccc(C(=O)NC3=NCCS3)c2)cc1Cl	?	?	?	16.4µM	?	.
S=C(c1cn(CCOc2ccccc2)c2ccccc12)N1CCCC1	?	.	?	?	?	.
CC(=O)N[C@@H]1[C@@H](O)[C@@H]2OC(c3ccccc3)OC[C@H]2O[C@@H]1N=[N+]=[N-] (stereo not given in full)	.	.	.	.	.	.
CNCC(C)COc1ccccc1OCc1ccccc1 (stereo not given)	.	.	.	.	21µM	.
Cc1ccc(Sc2ccc(/C=N/O)cc2[N+](=O)[O-])cc1	.	?	?	?	.	21µM
Cc1ccc(-c2nnn(CC(=O)N3CCN(c4nc5ccccc5s4)CC3)n2)cc1	.	.	.	.	.	.
Cc1cccc(NC(=O)CCS(=O)(=O)c2ccccc2)c1	.	?	.	.	.	.
Brc1nc(Br)n(Cc2ccccc2)n1	.	.	.	.	?	.
Cc1cccn2c(=O)c3cc(C(=O)NCC4CCCO4)c(=N)n(Cc4cccnc4)c3nc12 (stereo not given)	.	9.2µM	.	.	.	13µM
CCOC(=O)c1cnc(-n2nc(C)cc2C)nc1NNc1nc(C)cc(C)n1	.	.	.	.	.	.
COc1cccc(C(C(=O)NC2CCCCC2)N(C(=O)Cc2cccs2)c2ccc(-n3cnnn3)c(OC)c2)c1 (stereo not given)	.	?	.	.	?	.
COc1ccc(/C=N\NC(=O)c2c(C)nc3ccc(Br)cn23)cc1	?	2.3µM	?	0.58µM	?	?
COc1ccc(CCNc2cc(C)nc3c(-c4ccccc4)cnn23)cc1OC	.	.	.	?	.	?
SMILES	KB-3-1 cytotox	SW480 rerep	HT1080-NT tox	HT1080 IDH1KD tx	KB-V1 MDR tox	MCF10A rerep
COc1ccc(Nc2oc(COc3ccc(OC)cc3)nc2C#N)cc1	.	.	.	.	.	?
CCc1ccc(NC(=O)CSc2nc3ncc(Br)cc3[nH]2)cc1	.	.	.	.	.	12µM
COc1cccc(C(=O)NCC(=O)N/N=C/c2cccc(OC(=O)c3ccc([N+](=O)[O-])cc3)c2)c1	.	.	.	.	.	.
O=C(CCl)Nc1ccc(S(=O)(=O)Nc2nccs2)cc1	?	?	?	13µM	?	?
Cc1cc(C)nc(SCc2cc(=O)c(OC(=O)c3ccc(Cl)c([N+](=O)[O-])c3)co2)n1	.	.	.	.	.	?
C=CCn1c(=O)c(C(=O)Nc2ccc(C)cn2)c(O)c2ccccc21	?	.	.	.	6.5µM	.
CC(=Nc1ccccc1)C1=C(O)C(Cc2ccc(O)cc2)NC1=O (stereo not given)	0.206µM	0.13µM	0.581µM	?	?	0.461µM
S=C(c1ccccc1)N1CCN(C(=S)c2ccccc2)CC1	.	.	.	.	.	.
CCOC(=O)N1CCN(C(=S)Nc2ccc3nc(N4CCN(CC)CC4)cc(C)c3c2)CC1	.	.	.	.	.	?
COc1ccc(-c2csc(C(O)(c3ccccc3)C(F)(F)F)n2)cc1 (stereo not given)	.	/	?	?	.	/
CC(C(=O)Nc1ccc(Cl)cc1)c1ncc(C(F)(F)F)cc1Cl (stereo not given)	.	?	.	.	26µM	?
C=CCSc1cc(C)nc2c(-c3ccccc3)c(C)nn12	?	?	?	?	7.31µM	?
CCc1nnc(NC(=O)CN2CCN(Cc3ccccc3C)CC2)s1	.	.	.	.	.	.
CC(n1cnnn1)C12CC3CC(CC(C3)C1)C2 (stereo not given)	.	.	.	.	.	.
CCOC(=O)N1CCN(C(=O)CC(=O)Nc2ccc3nc4n(c(=O)c3c2)CCCCC4)CC1	.	.	.	.	.	.
N=c1n(CCN2CCCCC2)c2ccccc2n1CC(=O)c1ccc(Cl)c(Cl)c1	?	?	21µM	21µM	?	10µM
Cc1[nH]nc2c1C(C1CC=CCC1)C(C#N)=C(N)O2 (stereo not given)	?	?	?	?	.	?
Nc1c(C(=O)c2ccc(F)cc2)oc2ccccc12	?	.	.	.	.	7.3µM
Cc1ccc(C)c(NC(=O)/C(C#N)=C/c2ccc[nH]2)c1	.	?	.	.	.	?
CCN(CC)C(=O)C(=O)N/N=C/c1ccc(C(=O)O)cc1	.	.	.	.	?	.
CCNc1cc2c(cc1O)CCC1C2CCC2(C)C(O)CCC12 (stereo not given)	?	?	.	.	?	?
O=C(Nc1ccccc1N1CCOCC1)c1ccccc1[N+](=O)[O-]	.	.	.	.	.	.[0.0737 µM]
CCOC(=O)c1c(C)[nH]c(C(=O)CSc2ccc(Cl)cc2)c1C	.	.	.	?	18µM	.
COc1cc(-c2noc(CCCC(=O)Nc3cccnc3)n2)cc(OC)c1OC	.	.	.	.	?	.
CC(C)OP(=O)(OC(C)C)C(NC(=O)c1ccc(Br)cc1)c1ccccc1 (stereo not given)	?	?	20µM	?	3.7µM	?
